Experimental data: PubChem BioAssay (Tox21)
Records with an inconclusive call do not appear. Activity calls are given as the source filed them. Unless noted, calls follow the shape of the dose curve; as a rule, active = well fitted curve in the direction sought with a large enough effect in the repeat runs; inconclusive = weak or mixed curves; inactive = no such curve, though single readings can be large; an effect the other way counts as inactive or inconclusive.

What was measured:
[1] = A CellTox Green Cytotoxicity Assay to monitor cytotoxicity in HepG2 cells - 0 hour (AID 1224882); also: nearly all actives have a fitted effect of over 35% in size
Outline: (§1)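 Continuous culture of HepG2 cells with a membrane-impermeant DNA dye; rising fluorescence marks dead cells. Compound exposure lasted up to 40 h at 37 C, with reads every 8 h from 0 h.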

[2] = A CellTox Green Cytotoxicity Assay to monitor cytotoxicity in HepG2 cells - 32 hour (AID 1224883); also: nearly all actives have a fitted effect of over 50% in size; also: potency is read from the fitted curve at half-maximal effect
Outline: as §1

[3] = A CellTox Green Cytotoxicity Assay to monitor cytotoxicity in HEK293 cells - 8 hour (AID 1224884); also: nearly all actives have a fitted effect of over 35% in size; also: potency is read from the fitted curve at half-maximal effect
Outline: (§2)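 Each value comes from one timepoint of a single continuous run in which HEK293 cells with CellTox Green were exposed to compound for up to 40 h at 37 C, dye fluorescence rising with cell death.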

[4] = qHTS RealTime-Glo MT Cell Viability Assay in HepG2 cells - 16 hour (AID 1224885); also: nearly all actives have a fitted effect of over 50% in size; also: potency is read from the fitted curve at half-maximal effect
Outline: (§3)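 Viability was tracked continuously by NanoLuc luminescence from prosubstrate reduced by living HepG2 cells, at successive time points over 40 h of compound exposure. Cells with reagent were preincubated 5 h at 37 °C before compound addition.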

[5] = qHTS RealTime-Glo MT Cell Viability Assay in HEK293 cells - 24 hour (AID 1224886); also: nearly all actives have a fitted effect of over 50% in size; also: potency is read from the fitted curve at half-maximal effect; as to activity change, negative = cytotoxicity: top concentration of the series differs between compounds
Outline: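 Viability tracked continuously by luminescence as live cells reduce a prosubstrate for NanoLuc; HEK293 cells preincubated 5 h, compound-treated at 37 C, and read at 0, 8, 16, 24, 32 and 40 h.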

[6] = qHTS RealTime-Glo MT Cell Viability Assay in HEK293 cells - 8 hour (AID 1224887); also: nearly all actives have a fitted effect of over 50% in size; also: potency is read from the fitted curve at half-maximal effect; as to activity change, negative = cytotoxicity: top concentration of the series differs between compounds
Outline: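 qHTS format; HEK293 cells with NanoLuc/prosubstrate reagent, 37 C/5% CO2 for 5 h pre-dosing; compounds 23 nL in DMSO; luminescence at each time point reflects viable cells.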

[7] = A CellTox Green Cytotoxicity Assay to monitor cytotoxicity in HEK293 cells - 16 hour (AID 1224888); also: nearly all actives have a fitted effect of over 35% in size; also: potency is read from the fitted curve at half-maximal effect
Outline: as §2

[8] = qHTS RealTime-Glo MT Cell Viability Assay in HepG2 cells - 0 hour (AID 1224889); also: nearly all actives have a fitted effect of over 50% in size; also: potency is read from the fitted curve at half-maximal effect
Outline: as §3

[9] = A CellTox Green Cytotoxicity Assay to monitor cytotoxicity in HepG2 cells - 8 hour (AID 1224890); also: nearly all actives have a fitted effect of over 45% in size; also: potency is read from the fitted curve at half-maximal effect
Outline: as §1

[10] = qHTS assay to identify small molecule antagonists of the estrogen receptor alpha (ER-alpha) signaling pathway using the BG1 cell line in the presence of 0.1 nM 17-beta-estradiol - cell viability counter screen (AID 1259241); also: nearly all actives have a fitted effect of over 40% in size; also: potency is read from the fitted curve at half-maximal effect
Outline: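 VM7Luc4E2 cells (endogenous ER-alpha, 4×ERE-luciferase), hormone-starved 5 days in charcoal-stripped FBS, were treated with compounds plus 0.1 nM 17beta-estradiol for 22 hr at 37C; viability read in same wells as CellTiter-Fluor live-cell protease fluorescence.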

[11] = qHTS assay to identify small molecule antagonists of the androgen receptor (AR) signaling pathway using the MDA cell line in the presence of 0.5 nM R1881 - cell viability counter screen (AID 1259242); also: nearly all actives have a fitted effect of over 45% in size; also: potency is read from the fitted curve at half-maximal effect
Outline: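 Fluorescence from CellTiter-Fluor, which reports protease activity of live cells, was read 30 min after reagent addition to MDA-kb2 cells that had been incubated 16 hr with compound and 0.5 nM R1881.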

[12] = biological target: Androgen receptor (Homo sapiens) (UniProt P10275); experiment: qHTS assay to identify small molecule antagonists of the androgen receptor (AR) signaling pathway using the MDA cell line in the presence of 0.5 nM R1881 (AID 1259243); also: nearly all actives have a fitted effect of over 50% in size; also: potency is read from the fitted curve at half-maximal effect
Chain of Androgen receptor (Homo sapiens) (P10275 whole entry, looked up): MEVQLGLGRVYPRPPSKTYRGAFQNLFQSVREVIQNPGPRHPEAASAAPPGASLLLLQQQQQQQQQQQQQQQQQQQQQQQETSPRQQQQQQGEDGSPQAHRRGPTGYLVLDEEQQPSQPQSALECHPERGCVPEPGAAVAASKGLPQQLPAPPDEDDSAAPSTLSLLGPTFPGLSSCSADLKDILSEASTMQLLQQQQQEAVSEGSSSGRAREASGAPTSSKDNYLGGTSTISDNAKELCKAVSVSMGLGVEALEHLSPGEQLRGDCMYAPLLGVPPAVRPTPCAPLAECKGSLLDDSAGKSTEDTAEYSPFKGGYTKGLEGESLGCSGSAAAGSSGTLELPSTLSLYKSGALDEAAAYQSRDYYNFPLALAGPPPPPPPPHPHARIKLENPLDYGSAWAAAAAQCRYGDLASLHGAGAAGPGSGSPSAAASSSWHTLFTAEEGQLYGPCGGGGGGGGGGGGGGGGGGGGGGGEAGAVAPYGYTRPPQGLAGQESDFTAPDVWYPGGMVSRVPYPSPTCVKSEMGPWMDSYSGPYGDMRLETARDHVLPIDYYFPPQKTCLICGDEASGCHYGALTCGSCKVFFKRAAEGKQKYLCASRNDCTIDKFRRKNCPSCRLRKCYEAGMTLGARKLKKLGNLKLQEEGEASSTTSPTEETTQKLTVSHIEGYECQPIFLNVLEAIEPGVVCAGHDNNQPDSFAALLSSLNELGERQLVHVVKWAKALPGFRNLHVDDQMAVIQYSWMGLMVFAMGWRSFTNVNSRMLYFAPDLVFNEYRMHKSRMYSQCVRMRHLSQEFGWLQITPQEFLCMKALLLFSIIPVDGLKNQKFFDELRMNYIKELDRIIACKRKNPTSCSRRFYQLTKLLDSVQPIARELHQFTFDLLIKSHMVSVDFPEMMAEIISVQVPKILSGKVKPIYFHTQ
Outline: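 Inhibition of R1881 (0.5 nM final) induced reporter signal was measured in human MDA-kb2 cells; note the MMTV promoter also responds to GR. Exposure lasted 16 hr at 37C.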

[13] = biological target: Estrogen receptor (Homo sapiens) (UniProt P03372); experiment: qHTS assay to identify small molecule antagonists of the estrogen receptor alpha (ER-alpha) signaling pathway using the BG1 cell line in the presence of 0.1 nM 17-beta-estradiol (AID 1259244); also: nearly all actives have a fitted effect of over 50% in size; also: potency is read from the fitted curve at half-maximal effect
Chain of Estrogen receptor (Homo sapiens) (P03372 whole entry, looked up): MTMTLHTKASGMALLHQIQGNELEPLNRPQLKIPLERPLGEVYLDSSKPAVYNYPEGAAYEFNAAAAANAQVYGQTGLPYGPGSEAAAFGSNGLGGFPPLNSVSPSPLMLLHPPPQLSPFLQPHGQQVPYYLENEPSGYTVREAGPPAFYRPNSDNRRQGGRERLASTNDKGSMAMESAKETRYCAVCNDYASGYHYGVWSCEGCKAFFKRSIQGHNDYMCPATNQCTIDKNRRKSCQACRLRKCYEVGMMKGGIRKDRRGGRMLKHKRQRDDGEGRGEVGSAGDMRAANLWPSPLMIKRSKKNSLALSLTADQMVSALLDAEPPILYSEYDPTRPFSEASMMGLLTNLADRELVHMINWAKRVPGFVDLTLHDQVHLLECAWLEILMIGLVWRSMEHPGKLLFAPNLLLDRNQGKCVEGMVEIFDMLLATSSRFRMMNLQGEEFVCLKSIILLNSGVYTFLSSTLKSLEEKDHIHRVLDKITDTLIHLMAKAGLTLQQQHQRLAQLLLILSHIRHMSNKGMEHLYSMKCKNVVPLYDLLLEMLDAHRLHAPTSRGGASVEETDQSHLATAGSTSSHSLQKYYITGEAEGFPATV
Outline: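 Quantitative high-throughput screen in VM7Luc4E2 cells: compound plus 0.1 nM E2 (final), 22 h, 37C, 5% CO2; ONE-Glo added, 30 min room temperature, luminescence measured.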

[14] = qHTS assay to identify small molecule HDAC inhibitors (AID 1259364); also: top concentration of the series differs between compounds; nearly all actives have a fitted effect of over 45% in size
Outline: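 Endogenous HDAC class I/II activity was measured in wild-type HCT-116 cells by HDAC-Glo luminescence after 2 h compound treatment.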

[15] = qHTS assay to identify small molecule HDAC inhibitors - cell viability counter screen (AID 1259365); also: nearly all actives have a fitted effect of over 50% in size; also: potency is read from the fitted curve at half-maximal effect; as to activity change, negative = cytotoxicity: series mostly up to about 92 µM
Outline: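 Wild-type HCT-116 cells were seeded at 1,500 per well, incubated overnight at 37 C, then exposed to compounds in DMSO for 2hr. Viability was read by CellTiter-Glo luminescence after 30min at room temperature.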

[16] = qHTS assay to identify small molecule agonists of the sonic hedgehog signaling (Shh) pathway - cell viability counter screen (AID 1259366); also: nearly all actives have a fitted effect of over 50% in size; also: potency is read from the fitted curve at half-maximal effect
Outline: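 NIH/3T3-derived 3T3 Gli1-Luc cells (stable Gli1-responsive firefly luciferase reporter) were seeded, rested 4 hr at 37 C/5% CO2, then exposed to compounds in DMSO for 24 hr; viability was read by CellTiter-Fluor fluorescence in the same wells.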

[17] = qHTS assay to identify small molecule antagonists of the sonic hedgehog signaling (Shh) pathway - cell viability counter screen (AID 1259367); also: nearly all actives have a fitted effect of over 55% in size; also: potency is read from the fitted curve at half-maximal effect
Outline: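 NIH/3T3-derived Gli1-Luc reporter cells, 2,000/well, plated 4 hr before compound addition, then stimulated with conditioned medium for 24 hr at 37C. Viability measured in the same wells by CellTiter-Fluor fluorescence, reagent added at 23 hr for 1 hr.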

[18] = qHTS assay to identify small molecule agonists of the sonic hedgehog signaling (Shh) pathway (AID 1259368; calls by dose curve; also: series mostly up to about 92 µM; nearly all actives have a fitted effect of over 15% in size)
Outline: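 Luminescent signal was taken as a measure of Gli1-controlled luciferase expression in stably transfected NIH/3T3-derived cells that had been treated for 24 hr with compounds delivered in DMSO.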

[19] = qHTS assay to identify small molecule antagonists of the sonic hedgehog signaling (Shh) pathway (AID 1259369; calls by dose curve; also: nearly all actives have a fitted effect of over 45% in size; also: potency is read from the fitted curve at half-maximal effect)
Outline: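 Screening used 3T3Gli1-Luc cells at 2,000 per well, compounds delivered in DMSO, and conditioned medium as agonist stimulus; plates incubated 24hr at 37 C and 5% CO2 before a 30min luciferase step.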

[20] = qHTS assay to identify small molecule phospholipidosis (PLD) inducers (AID 1259344; active = well fitted curve in the direction sought with a large enough effect; an effect the other way counts as inactive or inconclusive)
Outline: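 HepG2 cells, 900/well, treated with compound plus LipidTOX Red for 24 h at 37 C; amiodarone positive and DMSO negative controls. Fixed with paraformaldehyde/Hoechst, then high-content imaging scored LipidTOX pit count and integrated intensity per well and per cell.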
% is scaled to controls: 0 for no effect and ±100 for the full control effect.

CN(CCCC(=O)c1cccnc1)N=O
inactive: Potency [1] | Potency [2] | Potency [3] | Potency [4] | Potency [5] | Potency [6] | Potency [7] | Potency [8] | Potency [9] | Potency [10] | Potency [11] | Potency [12] | Potency [13] | Potency [14] | Potency [15] | Potency [16] | Potency [17] | Potency [18] | Potency [19]

N#Cc1ccccc1N
inactive: Potency [1] | Potency [2] | Potency [3] | Potency [4] | Potency [5] | Potency [6] | Potency [7] | Potency [8] | Potency [9] | Potency [10] | Potency [11] | Potency [12] | Potency [13] | Potency [14] | Potency [15] | Potency [16] | Potency [17] | Potency [18] | Potency [19]

CN(C)CCc1c[nH]c2ccc(O)cc12
active: Potency [17] 59.7 µM | Potency [19] 8.43 µM
inactive: Potency [1] | Potency [2] | Potency [3] | Potency [4] | Potency [5] | Potency [6] | Potency [7] | Potency [8] | Potency [9] | Potency [10] | Potency [11] | Potency [12] | Potency [20] | Potency [14] | Potency [15] | Potency [18]

N#C/C=C/c1ccccc1
inactive: Potency [1] | Potency [2] | Potency [3] | Potency [4] | Potency [5] | Potency [6] | Potency [7] | Potency [8] | Potency [9] | Potency [10] | Potency [11] | Potency [12] | Potency [13] | Potency [14] | Potency [15] | Potency [17] | Potency [18] | Potency [19]

O=C(CCl)Nc1ccccc1
inactive: Potency [1] | Potency [2] | Potency [3] | Potency [4] | Potency [6] | Potency [7] | Potency [8] | Potency [9] | Potency [14] | Potency [15] | Potency [18] | Potency [19]
active: Potency [5] 43.6 µM | Potency [10] 61.1 µM | Potency [11] 61.1 µM | Potency [12] 48.6 µM | Potency [13] 61.1 µM | Potency [16] 12.2 µM | Potency [17] 27.3 µM

Fc1ccc(Oc2ccnc3cc(Cl)cc(Cl)c23)cc1
inactive: Potency [1] | Potency [2] | Potency [3] | Potency [4] | Potency [7] | Potency [8] | Potency [9] | Potency [10] | Potency [11] | Potency [13] | Potency [14] | Potency [15] | Potency [16] | Potency [17] | Potency [18]
active: Potency [5] 11 µM | Potency [6] 7.76 µM

CN(CCCC(O)c1cccnc1)N=O (stereo not given)
inactive: Potency [1] | Potency [2] | Potency [3] | Potency [4] | Potency [5] | Potency [6] | Potency [7] | Potency [8] | Potency [9] | Potency [10] | Potency [11] | Potency [12] | Potency [13] | Potency [14] | Potency [15] | Potency [16] | Potency [17] | Potency [18] | Potency [19]

CCC(C)(C)C(=O)OC1=C(c2ccc(Cl)cc2Cl)C(=O)OC12CCCCC2
active: Potency [8] 34.7 µM
inactive: Potency [1] | Potency [2] | Potency [3] | Potency [4] | Potency [5] | Potency [6] | Potency [7] | Potency [9] | Potency [10] | Potency [11] | Potency [12] | Potency [13] | Potency [14] | Potency [15] | Potency [16] | Potency [18]

[Cl][Sn]([c]1ccccc1)([c]1ccccc1)[c]1ccccc1
active: Potency [2] 2.61 µM | Potency [3] 2.33 µM | Potency [4] 2.93 µM | Potency [5] 0.262 µM | Potency [6] 0.737 µM | Potency [7] 2.33 µM | Potency [9] 9.28 µM | Potency [10] 4.11 µM | Potency [11] 1.64 µM | Potency [12] 0.82 µM | Potency [16] 0.231 µM | Potency [17] 0.366 µM | Potency [19] 0.206 µM
inactive: cytotoxicity [1] 7.07% [at 15.8 µM] | activity change, negative = cytotoxicity [8] 2.43% [at 15.8 µM] | activity change, negative = inhibition [13] -95.6% [at 19 µM] | activity change, negative = inhibition [14] -5.43% [at 19 µM] | activity change, negative = cytotoxicity [15] 26.2% [at 19 µM] | activity change [18] -11.2% [at 18.9 µM, hits give high values]

O=[N+]([O-])c1cc(Cl)ccc1Cl
inactive: Potency [1] | Potency [2] | Potency [3] | Potency [4] | Potency [5] | Potency [6] | Potency [7] | Potency [8] | Potency [9] | Potency [10] | Potency [11] | Potency [12] | Potency [13] | Potency [14] | Potency [15] | Potency [16] | Potency [17] | Potency [18] | Potency [19]

N#Cc1ccc(O)cc1
inactive: Potency [1] | Potency [2] | Potency [3] | Potency [4] | Potency [5] | Potency [6] | Potency [7] | Potency [8] | Potency [9] | Potency [10] | Potency [11] | Potency [12] | Potency [13] | Potency [14] | Potency [15] | Potency [16] | Potency [17] | Potency [18] | Potency [19]

C[C@@H]1CC[C@@]2(OC1)O[C@H]1[C@@H](O)[C@H]3[C@@H]4CC[C@H]5C[C@@H](O[C@@H]6O[C@H](CO)[C@H](O[C@@H]7O[C@H](CO)[C@@H](O)[C@H](O[C@@H]8OC[C@@H](O)[C@H](O)[C@H]8O)[C@H]7O[C@@H]7O[C@H](CO)[C@@H](O)[C@H](O[C@@H]8O[C@H](CO)[C@@H](O)[C@H](O)[C@H]8O)[C@H]7O)[C@H](O)[C@H]6O)[C@H](O)C[C@]5(C)[C@H]4CC[C@]3(C)[C@H]1[C@@H]2C
active: Potency [2] 11.6 µM | Potency [3] 4.63 µM | Potency [4] 18.4 µM | Potency [5] 11.6 µM | Potency [6] 6.55 µM | Potency [7] 4.63 µM | Potency [8] 23.2 µM | Potency [9] 13.1 µM | Potency [10] 29 µM | Potency [11] 23 µM | Potency [12] 14.5 µM | Potency [13] 57.8 µM | Potency [15] 29 µM | Potency [19] 1.15 µM
inactive: Potency [1] | Potency [14] | Potency [18]

CCCN(CC)CC1COC2(CCC(C(C)(C)C)CC2)O1 (stereo not given)
inactive: Potency [1] | Potency [2] | Potency [3] | Potency [4] | Potency [5] | Potency [6] | Potency [7] | Potency [8] | Potency [9] | Potency [10] | Potency [11] | Potency [13] | Potency [14] | Potency [15] | Potency [16] | Potency [17] | Potency [18]

COc1ccc(OC)c(CC(C)N)c1 (stereo not given)
inactive: Potency [1] | Potency [2] | Potency [3] | Potency [4] | Potency [5] | Potency [6] | Potency [7] | Potency [8] | Potency [9] | Potency [10] | Potency [11] | Potency [13] | Potency [20] | Potency [14] | Potency [15] | Potency [16] | Potency [17] | Potency [18]
